Twelve molecules from PubChem BioAssay (NCI) can be followed below.

Compounds without any hit were thinned out: in the full panel of roughly 83,000, 20% have a hit.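 Method: cells in 96-well plates; compound added at one concentration; 48 h incubation; percent growth measured; values under 10 scored active.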 Unmarked numbers belong to inactive results. Activity calls are given as the source filed them.

Among the test systems are NCI-H23 lung; NCI-H226 lung; NCI-H322M lung; HOP-62 NSCLC; NCI-H460 lung; NCI-H522 lung; A549/ATCC NSCLC; 786-0 renal; COLO 205 colon; DU-145 prostate.
What all share (assay): NCI-60 one-dose screen, 48 h (100 = growth as untreated, 0 = no growth, -100 = all killed)
Holding throughout (conditions): 10 µM

Take `CCN(CC)CCCC(C)Nc1nc(-c2ccc(OC)cc2)nc2cc(Cl)ccc12` (stereo not given): the growth was 73.2% in the test with NCI-H23 lung; 91.7% with NCI-H226 lung; 65.4% in the test with NCI-H322M lung; 70.5% in the test with HOP-62 NSCLC; 72.5% with NCI-H460 lung; 35.6% in the test with NCI-H522 lung. Also, the growth in the test with A549/ATCC NSCLC is 69.6%; in the test with 786-0 renal, 65.5%; in the test with COLO 205 colon, 41.6%; in the test with DU-145 prostate, 77.9%.

`Nc1c(C(=O)Nc2cccc(F)c2)sc2nc3c(cc12)C(=O)CCC3`: the growth is 41.6% in the test with NCI-H23 lung; 64.6% in the test on NCI-H226 lung; 58.8% in the test with NCI-H322M lung; 69.3% in the test with HOP-62 NSCLC; 11.5% in the test with NCI-H460 lung; 5.31% (active) in the test with NCI-H522 lung. The growth is 27.6% with A549/ATCC NSCLC, 51.6% in the test with 786-0 renal, -3.2% (active) with COLO 205 colon and -12.7% (active) in the test on DU-145 prostate.

Turning to `OCC1OC(n2cnc3c(N/N=C\c4ccccn4)ncnc32)C(O)C1O` (stereo not given), the growth in the test on NCI-H23 lung is 27.1%; in the test with NCI-H226 lung, 11.3%; with NCI-H322M lung, 7.28% (active); with HOP-62 NSCLC it was 10%; in the test with NCI-H460 lung it was 1.62% (active); in the test with NCI-H522 lung, 38.7%. Also, the growth is 24.6% in the test with A549/ATCC NSCLC, 16.2% with 786-0 renal, 22.7% in the test with COLO 205 colon and 17.7% in the test on DU-145 prostate.

For the molecule `Cc1nc2ccc(CN(C)c3ccc(C(=O)N[C@@H](CCC(=O)O)C(=O)O)s3)cc2c(=O)[nH]1`, the growth in the test with NCI-H23 lung was 54.9%; with NCI-H226 lung it was 56.1%; in the test with NCI-H322M lung, 85.9%; with HOP-62 NSCLC, 28.6%; with NCI-H460 lung, 29.1%; with NCI-H522 lung it was 71.9%. In addition, the growth is 60% in the test with A549/ATCC NSCLC, 18.3% in the test with 786-0 renal, 58.5% in the test with COLO 205 colon and 52.6% in the test on DU-145 prostate.

With `CN1CCCNc2c(c(=O)c2=O)NCCCN(C)CCCNc2c(c(=O)c2=O)NCCCN(C)CCCNc2c(c(=O)c2=O)NCCCN(C)CCCNc2c(c(=O)c2=O)NCCCN(C)CCCNc2c(c(=O)c2=O)NCCCN(C)CCCNc2c(c(=O)c2=O)NCCCN(C)CCCNc2c(c(=O)c2=O)NCCC1`, the growth is 46.8% with NCI-H23 lung; 74.6% with NCI-H226 lung; 44.8% in the test on NCI-H322M lung; 49.1% in the test with HOP-62 NSCLC; 32.1% in the test on NCI-H460 lung; 56.1% in the test on NCI-H522 lung. Also, the growth in the test with A549/ATCC NSCLC was 37.1%; in the test with 786-0 renal it was 54.3%; in the test with COLO 205 colon, 13.9%; with DU-145 prostate it was -30.2% (active).

Turning to `O=C(Nc1cccc(Br)c1)c1cc(=O)[nH]c2ccccc12`, the growth with NCI-H23 lung is 103%; in the test on NCI-H226 lung, 82.9%; in the test with NCI-H322M lung, 94.2%; in the test on HOP-62 NSCLC, 64.3%; with NCI-H460 lung it was 105%; in the test on NCI-H522 lung it was 86.7%. Further, the growth was 94.1% in the test with A549/ATCC NSCLC, 103% with 786-0 renal, 85.1% with COLO 205 colon and 110% with DU-145 prostate.

For the molecule `CS(=O)(=O)Nc1ccc(Nc2c3ccccc3nc3cc(N)ccc23)cc1`, the growth in the test with NCI-H23 lung was 20.5%; with NCI-H226 lung, -13.9% (active); in the test with NCI-H322M lung, 42%; in the test with HOP-62 NSCLC, 11.9%; in the test with NCI-H460 lung, 1.01% (active); in the test on NCI-H522 lung it was -11.5% (active). Besides, the growth in the test on A549/ATCC NSCLC is 11%; in the test with 786-0 renal, 2.37% (active); with COLO 205 colon, 51.9%; with DU-145 prostate, 16.9%.

As for `S=C1SCC(c2ccccc2)S1` (stereo not given), the growth was 113% in the test with NCI-H23 lung; 101% in the test on NCI-H226 lung; 111% in the test on NCI-H322M lung; 108% in the test on HOP-62 NSCLC; 114% with NCI-H460 lung; 131% in the test on NCI-H522 lung. The growth in the test with A549/ATCC NSCLC is 102%; in the test with 786-0 renal it was 109%; in the test with COLO 205 colon it was 111%; with DU-145 prostate it was 125%.

For `Nc1nc(-c2ccccc2Cl)cc(-c2ccc(Cl)cc2Cl)n1`, the growth in the test with NCI-H23 lung was 75.4%; in the test with NCI-H226 lung, 87.7%; in the test with NCI-H322M lung, 89.5%; with HOP-62 NSCLC it was 76.2%; in the test on NCI-H460 lung, 49.8%; in the test with NCI-H522 lung, 68.5%. In addition, the growth in the test on A549/ATCC NSCLC is 52.7%; in the test on 786-0 renal it was 90.2%; with COLO 205 colon, 64.9%; in the test with DU-145 prostate it was 91.4%.

As for `COc1cc(Nc2ncnc(Nc3ccc4c(n3)NC(=O)C(C)(C)O4)n2)cc(OC)c1OC`, the growth in the test on NCI-H23 lung was 25.5%; with NCI-H226 lung, -27.7% (active); in the test on NCI-H322M lung, 4.97% (active); in the test on HOP-62 NSCLC, 13.6%; with NCI-H460 lung, 12.1%; with NCI-H522 lung it was -11.6% (active). For the same molecule, the growth with A549/ATCC NSCLC was -23.1% (active); in the test with 786-0 renal it was 8.87% (active); in the test on COLO 205 colon, -2.65% (active); in the test with DU-145 prostate, 18.8%.

Regarding `COc1ccc(Cn2c(C(N)=O)cc3c2-c2nc(N)ncc2CCC3)cc1`, the growth is 106% with NCI-H23 lung; 98.6% with NCI-H226 lung; 89.1% in the test on NCI-H322M lung; 100% in the test with HOP-62 NSCLC; 97.7% in the test with NCI-H460 lung; 103% with NCI-H522 lung. The growth in the test with A549/ATCC NSCLC is 93.7%; with 786-0 renal, 101%; with COLO 205 colon, 101%; in the test on DU-145 prostate it was 99.4%.

For the molecule `O=c1[nH]c(-c2ccc(Cl)cc2)nc2sc3c(c12)CCCC3`, the growth with NCI-H23 lung is 86.1%; with NCI-H226 lung it was 78.1%; in the test on NCI-H322M lung it was 114%; with HOP-62 NSCLC, 55.7%; in the test on NCI-H460 lung, 52.2%; in the test on NCI-H522 lung it was 82.4%. Also, the growth in the test with A549/ATCC NSCLC was 95.8%; in the test on 786-0 renal it was 95.7%; with COLO 205 colon it was 109%; with DU-145 prostate it was 63.9%.
